Assay outcomes: PubChem, Johns Hopkins Ion Channel Center
Sampled rows, rich in hits. Any-hit rate of the full collection: about 2.3%.
ANO1 block: inhibitors of mouse TMEM16A calcium-activated chloride channel | Q8BHY3 | HEK293 TMEM16A/YFP iodide influx fluorescence, ionomycin | normalized B-score (activity score, 25-100; higher = stronger inhibition) at 10 µM | actives 1.2% (n = 310,000);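 active = ratio plate-corrected score three or more library SD toward inhibition, starting fluorescence score within five deviations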;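 also: score derived from kinetic fluorescence span divided by baseline fluorescence per well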
CHT inh: inhibitors of human choline transporter CHT; CHT-expressing cells, membrane potential dye, choline response; hits give low values; B-score at 10 µM; actives 0.86% (n = 310,000); Q9GZV3;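 active = B-score over 3 SD under the library average, and starting fluorescence ratio not unusually high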;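 also: choline stimulus applied at its EC90 after an EC20 pre-addition; B-score computed on integrated fluorescence ratio after choline addition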
Target sequence (Q9GZV3 whole entry, looked up): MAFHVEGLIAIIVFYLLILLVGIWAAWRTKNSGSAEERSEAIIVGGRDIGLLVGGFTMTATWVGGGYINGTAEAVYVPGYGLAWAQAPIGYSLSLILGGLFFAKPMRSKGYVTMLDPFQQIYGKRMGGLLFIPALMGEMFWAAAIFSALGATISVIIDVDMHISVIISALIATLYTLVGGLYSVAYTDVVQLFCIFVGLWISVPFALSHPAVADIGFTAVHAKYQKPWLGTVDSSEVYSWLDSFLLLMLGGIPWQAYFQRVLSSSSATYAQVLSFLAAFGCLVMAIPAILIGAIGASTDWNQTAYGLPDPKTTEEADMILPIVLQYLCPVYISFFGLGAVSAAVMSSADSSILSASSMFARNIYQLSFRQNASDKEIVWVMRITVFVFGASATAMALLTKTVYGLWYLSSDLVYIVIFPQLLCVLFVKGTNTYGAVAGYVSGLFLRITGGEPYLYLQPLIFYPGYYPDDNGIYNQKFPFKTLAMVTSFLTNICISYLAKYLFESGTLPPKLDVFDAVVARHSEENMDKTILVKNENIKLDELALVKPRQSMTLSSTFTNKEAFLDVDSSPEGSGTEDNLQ
CHT PAM: allosterically activates the human high affinity choline transporter; B-score at 10 µM; CHT-expressing cells, membrane potential dye, choline EC20; hits give high values; LV-AA mutant CHT in HEK293 cells; actives 0.49% (n = 310,000);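 active = initial fluorescence not abnormally high and integrated response B-score, plate-corrected, over 3 SD above library mean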
TMEM16A act: activates or potentiates the mouse TMEM16A chloride channel; actives 0.3% (n = 340,000); AID 623877; B-score at 10 µM; HEK293 TMEM16A/YFP-H148Q/I152L, iodide quench fluorescence; hits give low values;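 active = fluorescence-ratio B-score plate-corrected deviation score at least 3 library SD below zero, with starting fluorescence score within 5 deviations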;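 also: channel opened by trigger with iodide after compound preincubation; score built on the fluorescence ratio of max minus min over baseline; more negative score means more quench and so TMEM16A activation or potentiation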
CHT inh conf: human CHT inhibition, confirmatory screen. CHT-expressing cells, choline membrane potential dye; LV-to-AA substituted CHT, HEK293 cells. AID 493221. CHT activity remaining % of control (hits give low values), % at 10 µM. actives 70% (n = 2,400). shares compounds with CHT inh;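 active = choline transporter activity left, mean of duplicates at 10 µM, below buffer-only control mean minus 3 SD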;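 also: depolarization triggered by choline at its EC90 following an EC20 pre-addition; 0% = hemicholinium-3 full block and 100% = buffer-only control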
HEK293 CHT ctr: counter-screen for CHT inhibitors: effect in parental HEK293 cells; actives 4% (n = 2,400); membrane potential dye, choline response; active = decrease or increase beyond buffer ±3SD; shares compounds with CHT inh; membrane potential ratio readout (active if shifted either direction beyond buffer ±3SD; no single direction) at 10 µM;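 also: parental cells lack the transporter so any hit is non-specific; ratio is peak minus trough fluorescence over baseline after EC90 choline challenge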
* hit, by the source's call; i = inactive; . = no result given.

SMILES | ANO1 block | CHT inh | CHT PAM | TMEM16A act | CHT inh conf | HEK293 CHT ctr
COc1ccc(Cl)cc1NC(=O)C1CCN(C(=O)Nc2ccccc2)CC1 | . | . | . | i | . | .
O=C(Cc1ccccc1)N/N=C/c1ccc(-c2ccc([N+](=O)[O-])cc2)o1 | i | i | i | i | . | .
O=C(O)c1ccccc1C(=O)c1cccc2c(Br)cccc12 | . | . | . | i | . | .
CCc1nnc(NC(=O)CSc2nnc(-c3ccccc3OC)n2-c2ccc(C)cc2)s1 | i | i | i | i | . | .
CC(=O)Nc1ccc(S(=O)(=O)N(C)CC(=O)NNc2c(F)c(F)cc(F)c2F)cc1 | . | . | . | i | . | .
O=C(CCC(=O)N1CCN(S(=O)(=O)c2ccccc2)CC1)c1ccc(Br)cc1 | . | . | . | i | . | .
C=C1C(=O)OC2C=C(CO)C3OC3C3OC3(C)CC(OC(=O)/C(=C/C)COC(C)=O)C12 (configuration not stated) | . | . | . | i | . | .
COC(=O)CC/C(O)=C1\C(=O)CC(C)(C)CC1=Nc1ccccc1OC | i | i | i | i | . | .
C#CC[N+]1(CC#Cc2cccc(C)c2)CCCCC1 | i | -6.7* | i | i | 39%* | i
C#CC[N+]1(CC#Cc2ccccc2)CCCCC1 | i | -9.6* | i | i | i | i
Nn1c(Cc2ccccc2F)nnc1SCC(=O)Nc1cccc(S(=O)(=O)NC2=NCCCCC2)c1 | i | -6.1* | i | i | i | i
Cc1nnc(SCC(=O)N2CCN(S(=O)(=O)c3ccc(Cl)cc3)CC2)n(N)c1=O | i | i | i | -17* | . | .
COCCCN1C(=O)c2ccc(C(=O)Nc3ccc(C)cc3C)cc2C1=O | i | i | i | i | . | .
CC(=O)Oc1ccc(C(=O)Nc2ccc(S(=O)(=O)NCC3CCCO3)cc2)cc1 (configuration not stated) | i | -5.1* | i | i | 70%* | i
O=C(NNC(=S)Nc1cccc(C(F)(F)F)c1)c1ccccc1Cl | 25* | -5.8* | i | i | i | i
COCCN1Cc2cccc(C(=O)Nc3ccc(-c4nc5ccccc5[nH]4)cc3)c2C1=O | i | -8.3* | i | i | i | i
COc1ccc(C2=NN(C(=O)CSc3nccn3C)C(c3ccco3)C2)cc1 (configuration not stated) | . | . | . | i | . | .
O=C(NNC(=S)Nc1ccc(Br)cc1)c1ccccc1Br | i | -5.6* | i | i | 58%* | i
O=C1N=C(N2C=CC(=C3C=CNC=C3)C=C2)/C(=C/N=NC(=O)c2ccccc2O)S1 | i | i | i | i | . | .
COC(=O)c1ccc2c(c1)c(-c1ccccc1)c(-c1ccccc1)n2C | . | . | . | i | . | .
CCc1nnc(NS(=O)(=O)c2ccc(NC(=O)c3cc(Cl)ccc3Cl)cc2)s1 | i | -6.1* | i | i | 30%* | i
Cc1ccccc1-c1nc(CN2CCC(C(=O)NCCN3CCOCC3)CC2)c(C)o1 | i | i | i | i | . | .
COC(=O)CCC(C)N1CCC(Oc2ccc(C(=O)NCc3ccccn3)cc2)CC1 (configuration not stated) | . | . | . | i | . | .
